# Source: the supplement of paper PMC8728848
# The full list was thinned out, with the strongest signals kept by preference.
# B1: DETC sTCR (Mus musculus) (protein)
# chain: LDVYLEPVAKTFTVVAGDPASFYCTVTGGDMKNYHMSWYKKNGTNALFLVYKLNSNSTDGGKSNLKGKINISKNQFILDIQKATMKDAGTYYCGSDIGGSSWDTRQMFFGTGIELFVEPKSQPPAKPSVFIMKNGTNVACLVKDFYPKEVTISLRSSKKIVEFDPAIVISPSGKYSAVKLGQYGDSNSVTCSVQHNSETVHSTDFEPYANSFNNEKLPEPENDTQISEPCSSADLVPRGSTTAPSAQLKKKLQALKKKNAQLKWKLQALKKKLAQHHHHHHDSWISQDQLSFTRRPNKTVHISCKLSGVPLHNTIVHWYQLKEGEPLRRIFYGSVKTYKQDKSHSRLEIDEKDDGTFYLIINNVVTSDEATYYCACWDSSGFHKVFAEGTKLIVIPSDKRLDADISPKPTIFLPSVAETNLHKTGTYLCLLEKFFPDVIRVYWKEKDGNTILDSQEGDTLKTNDTYMKFSWLTVPERAMGKEHRCIVKHENNKGGADQEIFFPSIKKVAVSTKPTTCSSADLVPRGSTTAPSAQLEKELQALEKENAQLEWELQALEKELAQLNDIFEAQKIEW
# B2: HHL-1 (Homo sapiens), P07306 (protein)
# chain: TKEYQDLQHLDNEESDHHQLRKGPPPPQPLLQRLCSGPRLLLLSLGLSLLLLVVVCVIGSQNSQLQEELRGLRETFSNFTASTEAQVKGLSTQGGNVGRKMKSLESQLEKQQKDLSEDHSSLLLHVKQFVSDLRSLSCQMAALQGNGSERTCCPVNWVEHERSCYWFSRSGKAWADADNYCRLEDAHLVVVTSWEEQKFVQHHIGPVNTWMGLHDQNGPWKWVDGTDYETGFKNWRPEQPDDWYGHGLGGGEDCAHFTDDGRWNDDVCQRPYRWVCETELDKASQEPPLL
# Tests used:
# Assay in all cases: glycan array binding signal (z-score within array); higher = stronger binding
# Conditions in all cases: glycan notation: IUPAC condensed, linker removed
# [1] = target: Fuc(a1-2)Gal(b1-3)GlcNAc(b1-3)[Gal(b1-4)[Fuc(a1-3)]GlcNAc(b1-6)]Gal(b1-4)Glc
# Procedure, shortened: (§1)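 The Consortium for Functional Glycomics database supplied 3228 glycan arrays, of which those lacking an available protein sequence were dropped. The binding signal, a within-array Z-score, was averaged across arrays of the same protein sequence and across linkers. Negative scores can be read as non-binding.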
# [2] = target: Fuc(a1-2)Gal6S(b1-4)GlcNAc
# Procedure, shortened: as §1
# [3] = target: Fuc(a1-2)[Gal(a1-3)]Gal
# Procedure, shortened: as §1
# [4] = target: Fuc(a1-2)[Gal(a1-3)]Gal(b1-3)GlcNAc
# Procedure, shortened: as §1
# [5] = target: Fuc(a1-3)[Gal(b1-4)]GlcNAc(b1-2)Man(a1-3)[Fuc(a1-3)[Gal(b1-4)]GlcNAc(b1-2)Man(a1-6)]Man(b1-4)GlcNAc(b1-4)GlcNAc
# Procedure, shortened: as §1
# [6] = target: Fuc(a1-3)[Gal(b1-4)]GlcNAc(b1-3)Gal(b1-3)[Fuc(a1-4)]GlcNAc
# Procedure, shortened: as §1
# [7] = target: Gal(b1-2)Gal
# Procedure, shortened: as §1
# [8] = target: Gal(b1-4)GlcNAc(b1-2)Man(a1-6)[Man(a1-3)]Man(b1-4)GlcNAc(b1-4)GlcNAc
# Procedure, shortened: as §1
# [9] = target: Gal(b1-4)GlcNAc(b1-3)Gal(b1-4)Glc
# Procedure, shortened: as §1
# [10] = target: Gal3S(b1-4)GlcNAc
# Procedure, shortened: as §1
# [11] = target: Gal3S6S(b1-4)GlcNAc
# Procedure, shortened: as §1
# [12] = target: GalNAc(a1-3)Gal
# Procedure, shortened: as §1
# [13] = target: GlcNAc(a1-4)Gal(b1-4)GalNAc
# Procedure, shortened: as §1
# [14] = target: GlcNAc(a1-4)Gal(b1-4)GlcNAc(b1-3)Gal(b1-4)[Fuc(a1-3)]GlcNAc(b1-3)Gal(b1-4)[Fuc(a1-3)]GlcNAc
# Procedure, shortened: as §1
# [15] = target: GlcNAc(b1-3)Gal(b1-4)GlcNAc
# Procedure, shortened: as §1
# [16] = target: GlcNAc(b1-3)Man
# Procedure, shortened: as §1
# [17] = target: Man(a1-2)Man(a1-2)Man(a1-6)[Man(a1-3)]Man
# Procedure, shortened: as §1
# [18] = target: Man(a1-2)Man(a1-3)Man
# Procedure, shortened: as §1
# [19] = target: Neu5Ac(a2-3)Gal(b1-3)GalNAc6S
# Procedure, shortened: as §1
# [20] = target: Neu5Ac(a2-3)Gal(b1-4)GlcNAc(b1-3)Gal(b1-4)GlcNAc(b1-3)Gal(b1-4)GlcNAc
# Procedure, shortened: as §1
# [21] = target: Neu5Ac(a2-6)GlcNAc(b1-4)GlcNAc(b1-4)GlcNAc
# Procedure, shortened: as §1
# [22] = target: Neu5Ac9Ac(a2-3)Gal(b1-4)GlcNAc
# Procedure, shortened: as §1
# [23] = target: Neu5Gc(a2-3)Gal(b1-3)GlcNAc
# Procedure, shortened: as §1
# [24] = target: Fuc(a1-2)Gal(b1-4)GlcNAc(b1-2)Man(a1-3)[Fuc(a1-2)Gal(b1-4)GlcNAc(b1-2)Man(a1-6)]Man(b1-4)GlcNAc(b1-4)GlcNAc
# Procedure, shortened: as §1
# [25] = target: Fuc(a1-2)[GalNAc(a1-3)]Gal(b1-4)GlcNAc(b1-3)Gal(b1-4)GlcNAc(b1-3)Gal(b1-4)GlcNAc
# Procedure, shortened: as §1
# [26] = target: Fuc(a1-2)[GalNAc(a1-4)]Gal(b1-4)GlcNAc
# Procedure, shortened: as §1
# [27] = target: Gal(a1-2)Gal
# Procedure, shortened: as §1
# [28] = target: Gal(a1-3)[Gal(a1-4)]Gal(b1-4)GlcNAc
# Procedure, shortened: as §1
# [29] = target: Gal(a1-4)Gal(b1-4)GlcNAc
# Procedure, shortened: as §1
# [30] = target: Gal(b1-4)GlcNAc(b1-6)Gal(b1-4)GlcNAc(b1-6)GalNAc
# Procedure, shortened: as §1
# [31] = target: Gal(b1-4)GlcNAc(b1-6)GalNAc
# Procedure, shortened: as §1
# [32] = target: Gal3S6S(b1-4)GlcNAc6S
# Procedure, shortened: as §1
# [33] = target: GalNAc(b1-3)Gal
# Procedure, shortened: as §1
# [34] = target: GalNAc(b1-3)Gal(a1-4)Gal(b1-4)GlcNAc
# Procedure, shortened: as §1
# [35] = target: GalNAc(b1-3)Gal(a1-4)Gal(b1-4)GlcNAc(b1-3)Gal(b1-4)Glc
# Procedure, shortened: as §1
# [36] = target: GlcNAc(a1-4)Gal(b1-4)GlcNAc(b1-3)Gal(b1-4)Glc
# Procedure, shortened: as §1
# [37] = target: GlcNAc(b1-6)GalNAc
# Procedure, shortened: as §1
# [38] = target: Kdn(a2-3)Gal(b1-3)GlcNAc
# Procedure, shortened: as §1
# [39] = target: Kdn(a2-3)Gal(b1-4)GlcNAc
# Procedure, shortened: as §1
# [40] = target: Man(a1-3)[Man(a1-6)]Man
# Procedure, shortened: as §1
# [41] = target: Man(a1-3)[Man(a1-6)]Man(a1-6)[Man(a1-2)Man(a1-3)]Man(b1-4)GlcNAc(b1-4)GlcNAc
# Procedure, shortened: as §1
# [42] = target: Neu5Ac(a2-3)Gal(b1-3)GalNAc
# Procedure, shortened: as §1
# [43] = target: Neu5Ac(a2-3)Gal(b1-3)GalNAc(b1-3)Gal(b1-4)GlcNAc
# Procedure, shortened: as §1
# [44] = target: Neu5Ac(a2-3)Gal(b1-3)[Neu5Ac(a2-3)Gal(b1-4)]GlcNAc
# Procedure, shortened: as §1
# [45] = target: Neu5Ac(a2-3)GalNAc
# Procedure, shortened: as §1
# [46] = target: Neu5Ac(a2-6)GlcNAc(b1-4)GlcNAc
# Procedure, shortened: as §1
# [47] = target: Neu5Ac(b2-6)Gal(b1-4)GlcNAc
# Procedure, shortened: as §1
# [48] = target: Neu5Ac(b2-6)GalNAc
# Procedure, shortened: as §1
# [49] = target: Neu5Gc(a2-3)Gal(b1-4)[Fuc(a1-3)]GlcNAc
# Procedure, shortened: as §1
# [50] = target: Neu5Gc(a2-6)GalNAc
# Procedure, shortened: as §1
binder,measurement,setting,value
B1,glycan array binding signal (z-score),[1],-0.448
same,glycan array binding signal (z-score),[2],2.96
same,glycan array binding signal (z-score),[3],0.343
same,glycan array binding signal (z-score),[4],-0.572
same,glycan array binding signal (z-score),[5],-0.52
same,glycan array binding signal (z-score),[6],-0.531
same,glycan array binding signal (z-score),[7],-0.101
same,glycan array binding signal (z-score),[8],6.38
same,glycan array binding signal (z-score),[9],-0.495
same,glycan array binding signal (z-score),[10],2.74
same,glycan array binding signal (z-score),[11],-0.25
same,glycan array binding signal (z-score),[12],-0.71
same,glycan array binding signal (z-score),[13],3.96
same,glycan array binding signal (z-score),[14],5.91
same,glycan array binding signal (z-score),[15],-0.215
same,glycan array binding signal (z-score),[16],-0.035
same,glycan array binding signal (z-score),[17],0.993
same,glycan array binding signal (z-score),[18],-0.043
same,glycan array binding signal (z-score),[19],1.09
same,glycan array binding signal (z-score),[20],-0.518
same,glycan array binding signal (z-score),[21],5.83
same,glycan array binding signal (z-score),[22],0.262
same,glycan array binding signal (z-score),[23],-0.599
B2,glycan array binding signal (z-score),[1],0.628
same,glycan array binding signal (z-score),[24],-0.533
same,glycan array binding signal (z-score),[25],-0.3
same,glycan array binding signal (z-score),[26],7.69
same,glycan array binding signal (z-score),[27],0.419
same,glycan array binding signal (z-score),[28],0.667
same,glycan array binding signal (z-score),[29],-0.54
same,glycan array binding signal (z-score),[30],0.262
same,glycan array binding signal (z-score),[31],4.51
same,glycan array binding signal (z-score),[32],0.503
same,glycan array binding signal (z-score),[33],4.09
same,glycan array binding signal (z-score),[34],5.53
same,glycan array binding signal (z-score),[35],5.52
same,glycan array binding signal (z-score),[36],-0.538
same,glycan array binding signal (z-score),[37],7.59
same,glycan array binding signal (z-score),[38],-0.538
same,glycan array binding signal (z-score),[39],0.051
same,glycan array binding signal (z-score),[40],-0.472
same,glycan array binding signal (z-score),[41],-0.485
same,glycan array binding signal (z-score),[42],0.366
same,glycan array binding signal (z-score),[43],-0.541
same,glycan array binding signal (z-score),[44],-0.548
same,glycan array binding signal (z-score),[45],-0.482
same,glycan array binding signal (z-score),[46],0.387
same,glycan array binding signal (z-score),[47],-0.409
same,glycan array binding signal (z-score),[48],-0.515
same,glycan array binding signal (z-score),[49],0.159
same,glycan array binding signal (z-score),[50],-0.536
